From PubChem BioAssay come the findings set out here.

The source made the active and inactive calls.

Test [1] deals with Plasmodium falciparum Sir2 (PF13_0152, Sir2A). The experiment in a line: Plasmodium falciparum Sir2A binding compounds – biochemical, small-molecule microarray, 635 nm fluorescence, primary screen (AID 1098).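 Also: score merges spot fluorescence intensity with its signal-to-noise ratio.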 The settings on record: fluorescence 635 nm, higher = more signal.
Test [2] is described as follows: probe aDKK1 binding to arrayed compounds – biochemical, biotinylated probe, 635/667 nm fluorescence, primary screen (AID 1099).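 Also: score merges 667nm spot fluorescence with signal to noise across triplicate slides.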 The settings on record: small-molecule microarray, higher = more signal.
A short description of test [3]: probe aCHRDL2 binding to arrayed compounds – biochemical, biotinylated probe, 635/667 nm fluorescence, primary screen (AID 1100). To be noted: small-molecule microarray, higher = more signal.
The nature of test [4]: change in splice reporter luminescence, either direction, cell-based, HEK293, spliceosome inhibition project, primary screen (AID 1101).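 Also: HEK293 cells carrying a splicing-competent luciferase reporter gene; test concentration not given here.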 The settings on record: HEK293 splicing luciferase reporter, 24 h, higher = more signal, called active from +8 up or from −8 down.
Test [5] concerns the target Fibroblast growth factor 10 (Homo sapiens) (UniProt O15520). The experiment in a line: compounds binding fibroblast growth factor 10 – biochemical, small-molecule microarray, 635 nm fluorescence, primary screen (AID 1102). To be noted: FGF10 binding, fluorescence 635 nm, higher = more signal.
Test [6] has as its system glycogen synthase kinase-3 (GSK3A per assay name; protocol says GSK3B). Description: compounds binding glycogen synthase kinase-3 – biochemical, small-molecule microarray, 635 nm fluorescence, GSK3A, primary screen (AID 1103). Also: the record names both GSK3A and GSK3B. To be noted: fluorescence 635 nm, higher = more signal.
Test [7] addresses Epidermal growth factor receptor (Homo sapiens) (UniProt P00533). The experiment in a line: compounds binding epidermal growth factor receptor – biochemical, small-molecule microarray, 635 nm fluorescence, primary screen (AID 1104).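 Also: score merges 667 nm emission intensity with spot signal to noise over triplicate slides.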 To be noted: EGFR binding, higher = more signal.
The target in test [8] is Follistatin-related protein 3 (Homo sapiens) (UniProt O95633). The experiment in a line: compounds binding follistatin-related protein 3 – biochemical, small-molecule microarray, 635 nm fluorescence, primary screen (AID 1105).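 Also: score merges emission near 667 nm and signal to noise per printed spot across three slides.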 To be noted: FSTL3 binding, higher = more signal.
Test [9] has as its target Dickkopf-related protein 1 (Homo sapiens) (UniProt O94907). Description: small molecules binding DKK1 protein – biochemical, small-molecule microarray, 635 nm fluorescence scan, primary screen (AID 1106).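 Also: score merges emission near 667 nm with signal to noise over three replicate slides.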 The settings on record: higher = more signal.
The test system of test [10] is Inhibin beta A chain (activin A). Description: small molecules binding activin A – biochemical, small-molecule microarray, 635 nm fluorescence scan, primary screen (AID 1107).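 Also: mouse activin A protein probed at 4.33 µg/mL on printed slides; score merges bound-protein fluorescence near 667 nm with spot signal-to-noise.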 The settings on record: INHBA, higher = more signal.
Test [11] relates to Human papillomavirus type 1a protein E7 (residues 44-93). Description: small molecules binding HPV E7 44-93 – biochemical, small-molecule microarray, residues 44-93, 635 nm fluorescence, primary screen (AID 1108).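 Also: E7 fragment applied at 1 µg/mL in TBST for 1 h at 4 C; score combines spot fluorescence with its signal to noise ratio.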 To be noted: fluorescence 635 nm, higher = more signal.
Test [12] in a line: hepatitis C replication reporter changes, two-sided – Huh7 cells, luciferase reporter, HCV replication inhibitor project, primary screen (AID 1109).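 Also: huh7 hepatoma cells harbouring a luciferase neomycin HCV replicon reporter; luciferase luminescence as measure of HCV replicon replication; test concentration not given here.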 The settings on record: Huh7 HCV replicon luciferase reporter, 48 h; higher = more signal.
Test [13] deals with Left-right determination factor 2 (Homo sapiens) (UniProt O00292). The experiment in a line: small molecules binding LEFTY2 protein – biochemical, small-molecule microarray, 635 nm fluorescence scan, primary screen (AID 1110). The settings on record: higher = more signal.
In test [14] the target is Calmodulin-1 (Homo sapiens) (UniProt P0DP23). Description: small molecules binding calmodulin-1 with EGTA – biochemical, small-molecule microarray, Cy5-labelled CALM1, profiling panel (AID 1111).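 Also: labelled calmodulin applied in Tris saline Tween buffer holding calcium plus EGTA and DTT.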 The settings on record: Cy5-CALM1 binding fluorescence, higher = more signal.
For test [15] the target is unchanged. The experiment in a line: small molecules binding Ca-loaded calmodulin-1 – biochemical, small-molecule microarray, Cy5-labelled CALM1, plus calcium, artefact control for SMM control-protein annotation, profiling panel (AID 1112).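 Also: score merges spot fluorescence with signal to noise from triplicate slides.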 The settings on record: Cy5-CALM1 binding fluorescence, higher = more signal.
Test [16] in a line: probe aWnt5a binding to arrayed compounds – biochemical, biotinylated probe, 635/667 nm fluorescence, primary screen (AID 1113).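 Also: score merges 667 nm fluorescence intensity with signal-to-noise per printed feature.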 The settings on record: small-molecule microarray, higher = more signal.
The nature of test [17]: probe aShh binding to arrayed compounds – biochemical, biotinylated probe, 635/667 nm fluorescence, primary screen (AID 1114).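 Also: probe is biotin-labelled aShh protein from a stem cell growth factor screen; measures binding of labelled protein to compounds printed on the slide; score merges feature fluorescence at 667 nm with signal-to-noise.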 The settings on record: small-molecule microarray, higher = more signal.
Test [18] can be described thus: probe aNog binding to arrayed compounds – biochemical, biotinylated probe, 635/667 nm fluorescence, primary screen (AID 1115).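 Also: probe is biotinylated aNog protein used at 0.15 µg/mL for 1 h at 4 C; z-score combines 667 nm fluorescence of each spot with its signal to noise.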 To be noted: small-molecule microarray, higher = more signal.
For test [19], the target named is Torsin-1A-interacting protein 1 (Homo sapiens) (UniProt Q5JTV8). Description: compound microarray binding of lysate hLAP1 – cell lysate, small-molecule microarray, COS7 lysate, 635/667 nm fluorescence, primary screen (AID 1116). To be noted: 635 nm fluorescence, higher = more signal.
The target of test [20] is Alpha-bungarotoxin (Bungarus multicinctus) (UniProt P60615). The experiment in a line: compounds binding labelled alpha-BTX control protein – biochemical, small-molecule microarray, Alexa647 label, 635/667 nm fluorescence, artefact control for SMM control protein annotation, profiling panel (AID 1117). The settings on record: alpha-BTX-A647 binding fluorescence, higher = more signal.
Sequence of Alpha-bungarotoxin (Bungarus multicinctus) (P60615 whole entry, looked up): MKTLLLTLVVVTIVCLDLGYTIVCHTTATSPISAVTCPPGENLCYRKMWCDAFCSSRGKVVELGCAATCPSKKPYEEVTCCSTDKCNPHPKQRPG

Sequence of Left-right determination factor 2 (Homo sapiens) (O00292 whole entry, looked up): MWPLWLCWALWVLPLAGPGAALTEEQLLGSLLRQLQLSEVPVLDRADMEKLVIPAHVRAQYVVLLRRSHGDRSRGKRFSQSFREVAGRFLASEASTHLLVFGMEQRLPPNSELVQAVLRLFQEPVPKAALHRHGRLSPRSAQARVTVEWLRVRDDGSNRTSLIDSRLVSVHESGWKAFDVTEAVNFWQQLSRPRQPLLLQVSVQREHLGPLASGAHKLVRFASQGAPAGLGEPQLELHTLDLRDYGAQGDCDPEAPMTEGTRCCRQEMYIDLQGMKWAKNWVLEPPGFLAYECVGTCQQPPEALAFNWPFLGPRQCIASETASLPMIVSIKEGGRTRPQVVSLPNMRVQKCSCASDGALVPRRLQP
Sequence of Fibroblast growth factor 10 (Homo sapiens) (O15520 whole entry, looked up): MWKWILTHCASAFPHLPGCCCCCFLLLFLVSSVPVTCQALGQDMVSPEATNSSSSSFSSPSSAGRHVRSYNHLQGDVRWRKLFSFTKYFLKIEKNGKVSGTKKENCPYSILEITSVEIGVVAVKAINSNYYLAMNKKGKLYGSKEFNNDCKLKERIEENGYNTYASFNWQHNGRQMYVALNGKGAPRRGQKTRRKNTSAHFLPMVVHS
Sequence of Torsin-1A-interacting protein 1 (Homo sapiens) (Q5JTV8 whole entry, looked up): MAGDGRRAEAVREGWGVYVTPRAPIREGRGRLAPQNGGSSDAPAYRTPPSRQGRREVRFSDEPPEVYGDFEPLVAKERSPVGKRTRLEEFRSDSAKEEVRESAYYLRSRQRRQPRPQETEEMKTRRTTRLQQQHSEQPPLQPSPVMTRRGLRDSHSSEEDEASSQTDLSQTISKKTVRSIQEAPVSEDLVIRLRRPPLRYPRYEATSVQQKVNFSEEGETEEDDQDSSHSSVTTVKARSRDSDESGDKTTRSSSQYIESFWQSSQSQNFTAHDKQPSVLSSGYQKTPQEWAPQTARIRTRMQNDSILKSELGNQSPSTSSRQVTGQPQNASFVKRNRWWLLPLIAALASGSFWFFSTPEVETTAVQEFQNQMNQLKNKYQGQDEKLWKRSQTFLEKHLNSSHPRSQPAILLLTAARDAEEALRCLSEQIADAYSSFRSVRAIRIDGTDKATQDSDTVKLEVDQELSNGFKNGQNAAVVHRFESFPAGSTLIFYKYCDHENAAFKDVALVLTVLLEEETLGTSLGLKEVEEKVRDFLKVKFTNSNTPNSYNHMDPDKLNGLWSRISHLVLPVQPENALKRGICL
Sequence of Dickkopf-related protein 1 (Homo sapiens) (O94907 whole entry, looked up): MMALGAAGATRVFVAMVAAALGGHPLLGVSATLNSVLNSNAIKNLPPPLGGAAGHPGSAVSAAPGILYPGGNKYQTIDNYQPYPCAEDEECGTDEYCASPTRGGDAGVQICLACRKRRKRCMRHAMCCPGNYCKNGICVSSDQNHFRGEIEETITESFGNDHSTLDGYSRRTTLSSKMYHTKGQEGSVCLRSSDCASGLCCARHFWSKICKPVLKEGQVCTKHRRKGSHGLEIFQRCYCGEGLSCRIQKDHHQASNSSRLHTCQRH
Sequence of Epidermal growth factor receptor (Homo sapiens) (P00533 whole entry, looked up): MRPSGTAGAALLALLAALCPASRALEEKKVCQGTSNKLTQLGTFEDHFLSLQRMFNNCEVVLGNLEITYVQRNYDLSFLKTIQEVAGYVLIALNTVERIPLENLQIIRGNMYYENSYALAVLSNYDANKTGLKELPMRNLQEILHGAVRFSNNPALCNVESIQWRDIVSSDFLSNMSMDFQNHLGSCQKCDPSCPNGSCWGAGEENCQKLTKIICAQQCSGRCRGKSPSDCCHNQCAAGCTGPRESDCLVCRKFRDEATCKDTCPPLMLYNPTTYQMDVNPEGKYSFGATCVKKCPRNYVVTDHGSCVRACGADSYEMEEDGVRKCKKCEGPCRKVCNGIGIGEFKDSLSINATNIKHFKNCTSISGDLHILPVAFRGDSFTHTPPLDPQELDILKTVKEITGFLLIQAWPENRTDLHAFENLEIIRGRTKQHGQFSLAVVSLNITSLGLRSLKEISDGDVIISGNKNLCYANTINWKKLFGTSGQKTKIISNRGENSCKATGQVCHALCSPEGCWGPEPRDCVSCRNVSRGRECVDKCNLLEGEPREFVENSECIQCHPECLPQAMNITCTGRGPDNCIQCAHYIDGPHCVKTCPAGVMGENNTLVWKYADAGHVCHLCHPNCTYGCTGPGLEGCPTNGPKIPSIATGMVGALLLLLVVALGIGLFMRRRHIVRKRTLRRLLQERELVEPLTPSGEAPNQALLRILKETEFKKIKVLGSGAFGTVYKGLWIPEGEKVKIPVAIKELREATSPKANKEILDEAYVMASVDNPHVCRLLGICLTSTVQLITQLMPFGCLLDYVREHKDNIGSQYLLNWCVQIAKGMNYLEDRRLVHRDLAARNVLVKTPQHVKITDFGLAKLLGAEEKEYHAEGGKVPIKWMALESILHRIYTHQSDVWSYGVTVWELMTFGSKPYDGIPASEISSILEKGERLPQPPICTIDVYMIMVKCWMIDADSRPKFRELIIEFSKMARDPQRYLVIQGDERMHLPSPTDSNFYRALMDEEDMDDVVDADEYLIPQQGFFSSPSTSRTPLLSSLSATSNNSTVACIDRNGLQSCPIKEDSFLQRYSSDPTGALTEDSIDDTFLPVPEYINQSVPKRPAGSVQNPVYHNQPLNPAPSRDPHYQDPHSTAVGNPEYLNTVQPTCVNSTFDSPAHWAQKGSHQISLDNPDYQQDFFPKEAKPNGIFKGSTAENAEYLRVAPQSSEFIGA
Sequence of Follistatin-related protein 3 (Homo sapiens) (O95633 whole entry, looked up): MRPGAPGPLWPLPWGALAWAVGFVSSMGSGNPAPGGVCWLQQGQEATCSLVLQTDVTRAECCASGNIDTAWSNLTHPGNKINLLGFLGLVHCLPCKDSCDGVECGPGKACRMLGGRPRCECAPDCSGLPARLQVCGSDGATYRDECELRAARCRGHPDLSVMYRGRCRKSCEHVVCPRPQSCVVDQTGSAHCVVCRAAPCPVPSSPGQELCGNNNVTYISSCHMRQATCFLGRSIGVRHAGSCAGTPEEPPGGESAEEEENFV

On to `CC(C)C(CO)N1C(=O)[C@@H]2[C@H]3C(=O)OCC=C[C@H]3OC23C=CCN(Cc2ccccc2)C(=O)[C@@H]13` (stereo not given in full), for which the composite z-score in test [1] was -0.734; in [2], -0.26; in test [3], 0.0297; in test [5], -0.367; in test [6], -0.882; in [7] it was -1.12. The composite z-score in test [8] was -0.718; in test [9] it was -0.149; in test [10], 0.859; in test [11], -1.25; in test [13] it was -0.275; in test [14], -0.886. Further, the composite z-score was -0.783 in test [15]; -0.256 in test [16]; 0.0141 in [17]; 0.0342 in test [18]; -0.207 in test [19]; -1.44 in test [20]. Also, the z-score in test [4] was -0.346 (inactive); in test [12], -0.498.
In the case of `C=CCN1C(=O)[C@@]2(O[C@@H](CCn3cc(CCO)nn3)[C@H]([Si](C)(C)c3ccc(OC)cc3)[C@H]2C)c2cc(N3C(=O)c4cccc5cccc3c45)ccc21`, the composite z-score in test [1] is 0.579; in test [2], 0.13; in test [3], -0.224; in test [5], 0.466; in test [6], 0.308; in [7], 0.234. Moreover, the composite z-score in test [8] is 0.688; in [9] it was 0.315; in [10], 0.58; in test [11], 0.51; in test [13], -0.165; in test [14], 1.37. The composite z-score in test [15] is 0.258; in test [16], 0.0733; in test [17], -0.138; in test [18], 0.473; in test [19], 0.482; in test [20], 1.6. The z-score in test [4] was -3.34 (inactive); in test [12], -5.22.
Turning to `C=C(/C(=C/C[C@H](OC(=O)c1ccncc1)c1cccc(OCCO)c1)c1cc(C(=O)OC)ccc1OC)C(C)C`, the composite z-score in test [1] is 0.903; in [2] it was 0.235; in test [3], 0.569; in [5], 0.493; in test [6], -0.129; in test [7] it was -0.763. For the same compound, the composite z-score in [8] is -0.127; in test [9] it was -0.227; in [10], 0.639; in [11], 0.0251; in test [13] it was -0.107; in test [14], -0.193. Besides, the composite z-score in test [15] was -0.808; in [16], -0.169; in test [17], -0.0035; in test [18], 0.0866; in test [19] it was -0.142; in test [20], 0.288. The z-score in test [4] is -1.63 (inactive); in test [12], -1.86.
For the compound `CO[C@H]1O[C@H](CO)[C@@H](OC(=O)CCc2ccccc2)[C@@H]2OC(=O)[C@H](Cc3ccccc3)C/C=C/C[C@@H](Cc3ccccc3)C(=O)O[C@@H]12`, the composite z-score in [1] is 0.489; in test [2], -0.332; in test [3], 0.268; in test [5] it was -0.135; in [6] it was -1.24; in [7] it was -0.938. For the same compound, the composite z-score is -0.861 in test [8]; -0.844 in test [9]; 1.17 in test [10]; -0.673 in test [11]; -0.0637 in test [13]; -0.879 in [14]. In addition, the composite z-score was -0.123 in test [15]; -0.106 in [16]; -0.471 in test [17]; 0.248 in test [18]; 0.108 in test [19]; -0.75 in test [20]. Moreover, the z-score in test [4] is -0.87 (inactive); in test [12], -1.31.
`COCCCNC(=O)[C@@]1(C)c2ccccc2C(=O)N(Cc2cc(F)cc(C(F)(F)F)c2)[C@H]1c1ccc(CO)cc1`: the composite z-score was 0.938 in [1]; 0.612 in [2]; 0.862 in [3]; 0.22 in test [5]; -0.611 in [6]; -1.79 in test [7]. Also, the composite z-score in [8] is -1.69; in test [9], -2.23; in test [10], -0.39; in test [11], -0.762; in test [13], -1.88; in [14] it was -0.416. Further, the composite z-score in test [15] was 0.49; in test [16], -0.178; in test [17] it was -0.0769; in [18], -0.144; in test [19] it was 0.0999; in [20], -1.97. In addition, the z-score in test [4] is -0.112 (inactive); in test [12], 0.67.
